{"source": "PubChem BioAssay AID896", "about": "(National Center for Advancing Translational Sciences (NCATS), 2007)", "note": "This is one part of the list. Records with an inconclusive call do not appear. Active and inactive are the calls of the source. Calls follow the shape of the dose curve; as a rule, active = well fitted inhibition curve with a large enough effect in the main read-out, with a control signal flat; inconclusive = small, poorly fitted or top-dose-only effect, or a change in a side signal; inactive = no such curve, though single readings can be large or run the other way.", "data": [{"biological_target": "Caspase-1 (Homo sapiens) (UniProt P29466)", "experiment": "Confirmation Concentration-Response Assay for Allosteric/Competitive Inhibitors of Caspase-1", "conditions": "purified caspase-1, fluorogenic substrate cleavage; series mostly up to 57.5 µM; activity change, negative = inhibition: at the top concentration", "source_text": "NIH Molecular Libraries Screening Centers Network [MLSCN]\nNIH Chemical Genomics Center [NCGC]\nPI Name: Dr. James Wells,\nDr. Enrique Perez-Paya, Dr.Janice Williams, Dr. Dennis Wolan, a person\nThe caspases (Cysteine Aspartyl Protease) comprise a related family of 14 dimeric proteases that are critical mediators of apoptosis (programmed cell death) and inflammation. The caspases represent an important class of drug targets for stroke, ischemia, cancer and inflammatory diseases. […] One goal of this project was to identify compounds that act as allosteric inhibitors via stabilizing the procaspase form of the enzyme. […]\nThe biochemical assay was configured using purified caspase 1 at a high enzyme concentration to promote formation of the homodimers and thus facilitate the identification of allosteric inhibitors. […] After initiation of the assay with substrate the plates were rapidly read using an automated robotic system (Kalypsys, Inc.) to maintain consistent timing. […] Product formation was also measured after 1 hour. […]\nCaspase 1 was prepared in buffer (50 mM HEPES pH 7.5, 50 mM KCl, 200 mM NaCl, 10 mM DTT, 0.1% CHAPS) at a concentration of 66.6 nM and 3 uL was dispensed to all wells using black solid Kalypsys 1536-well plates. […] The plates were then exposed using 405 nm excitation/520 nm emission filters for 4 sec and read at 20 sec intervals for 3 min. […]", "values": [{"smiles": "Cc1nc2c(C(=O)NCc3ccc4c(c3)OCO4)c[nH]n2c(=O)c1Cc1ccccc1F", "activity change, negative = inhibition": "-18.4% (inactive)"}]}]}
